Test [1] in a line: qHTS assay for small molecule agonists of the antioxidant response element (ARE) signaling pathway (AID 651741; active = well fitted activation curve with a large enough effect in the signal ratio; the % refers to the signal ratio; note: % of control where 0% means no effect). The method in brief: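 HepG2 ARE-bla reporter cells, 2,000/well; 5 h settle at 37 C/5% CO2; compound pin transfer (23 nL, DMSO); 16 h at 37 C; LiveBLAzer B/G FRET substrate, 2 h RT; fluorescence intensity read.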
A short description of test [2]: qHTS assay for small molecule activators of the p53 signaling pathway (AID 651743; active = well fitted activation curve with a large enough effect in the signal ratio, not every such curve was filed as active; the % refers to the signal ratio; note: series mostly up to about 92 µM; % of control where 0% means no effect). As to conditions: HCT-116 p53RE-bla, beta-lactamase FRET ratio, 16 h; activation: active compounds read high. The gist of the method: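 Reporter: beta-lactamase driven by p53 response elements, stably integrated in HCT-116 cells. Cells seeded at 4,000/well, 5 h preincubation, compound (DMSO) 16 h at 37 C; B/G FRET substrate 2 h RT; fluorescence intensity read.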
(In general: In qHTS, concentration-response curves come from the screen itself.)

The nature of test [3]: qHTS assay for environmental chemicals that activate the Aryl hydrocarbon Receptor (AhR) signaling pathway (AID 651777). Note: % of control where 0% means no effect; nearly all actives have a fitted effect of over 15% in size. As to conditions: 1A2-DRE human hepatoma cells, luciferase, 24 h; activation: active compounds read high. The method in brief:
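1A2-DRE human hepatoma reporter line; 1,200 cells/well; cmpd or DMSO 24 h, 37 C/5% CO2; One-Glo 30 min RT; luciferase lum.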

Test [4] can be described thus: qHTS assay for small molecule agonists of the antioxidant response element (ARE) signaling pathway measured by Nrf2-dependant transcriptional activity - cell viability counter screen (AID 720653; active = well fitted curve in the direction sought with a large enough effect in the repeat runs; an effect the other way counts as inactive or inconclusive; note: % is set by controls: 0 for no effect and ±100 for the full control effect). As to conditions: ARE-bla HepG2 viability, CellTiter-Glo ATP luminescence, 16 h; max response: active compounds read low. The method in brief:
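ARE-bla HepG2 cells treated with compounds for 16 h at 37C; this counter screen measures viability as intracellular ATP by CellTiter-Glo luminescence after 30 min at room temperature.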

The nature of test [5]: qHTS assay for cell viability of HEK293 cells (AID 743288). Note: % is set by controls: 0 for no effect and ±100 for the full control effect; nearly all actives have a fitted effect of over 50% in size. As to conditions: ATP luminescence (CellTiter-Glo), 18 h; max response: active compounds read low. The gist of the method: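 Readout is luciferase-coupled ATP content (CellTiter-Glo luminescence, 30 min room temperature) as a measure of metabolically competent cells. Parental HEK293 cells were plated 5 h or more before compound addition, then treated 18 h at 37 C.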

Test [6] is described as follows: qHTS for Inhibitors of Ubiquitin-specific Protease USP2a Using CHOP2 as the Reporter: Cytotox Assay (AID 652170).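 Note: HCT116 human colon cancer cells at 600 per well; series mostly up to about 46 µM; plate controls were DMSO-treated cells for no effect and wells without cells for full effect; nearly all actives have a fitted effect of over 70% in size.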 The method in brief: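 Cytotoxicity read as ATP luminescence (CellTiter-Glo) after 72 hr compound treatment at 37 deg C. Cells: HCT116, 600/well in DMEM plus 10% FBS. Normalization between DMSO-treated cells and cell-free wells.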
In test [7] the target is Ubiquitin carboxyl-terminal hydrolase 2 (Homo sapiens) (UniProt O75604). Kind of test: qHTS for Inhibitors of Ubiquitin-specific Protease USP2a Using CHOP2 as the Reporter: K484 Substrate (AID 652173).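 Note: cleavage of internally quenched K48 di-ubiquitin substrate measured as rising fluorescence over time; nearly all actives have a fitted effect of over 70% in size.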 Note: potency is the fitted concentration of half-maximal effect. The gist of the method: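 Kinetic fluorescence (Ex 525/Em 598) tracked cleavage of an internally quenched K48 di-ubiquitin substrate, added as a 100 nM solution. The enzyme was added as a 5 nM USP2 solution before compound pinning, with no-enzyme controls. Buffer: Tris pH 8, beta-mercaptoethanol, CHAPS.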

SMILES strings stand for the structures. Values joined by “and” are separate entries in the source; they are usually repeats but may differ in a detail not shown here. Identical values can stand only once. Results filed as inconclusive are left out. Unmarked numbers belong to inactive results. Active and inactive are the calls of the source. Unless noted, calls come from the whole dose curve; as a rule, active = well fitted curve in the direction sought with a large enough effect; inconclusive = small, poorly fitted or top-dose-only effect, or another doubt; inactive = no such curve, though single readings can be large; an effect the other way counts as inactive or inconclusive.

Chain of Ubiquitin carboxyl-terminal hydrolase 2 (Homo sapiens) (O75604 whole entry, looked up): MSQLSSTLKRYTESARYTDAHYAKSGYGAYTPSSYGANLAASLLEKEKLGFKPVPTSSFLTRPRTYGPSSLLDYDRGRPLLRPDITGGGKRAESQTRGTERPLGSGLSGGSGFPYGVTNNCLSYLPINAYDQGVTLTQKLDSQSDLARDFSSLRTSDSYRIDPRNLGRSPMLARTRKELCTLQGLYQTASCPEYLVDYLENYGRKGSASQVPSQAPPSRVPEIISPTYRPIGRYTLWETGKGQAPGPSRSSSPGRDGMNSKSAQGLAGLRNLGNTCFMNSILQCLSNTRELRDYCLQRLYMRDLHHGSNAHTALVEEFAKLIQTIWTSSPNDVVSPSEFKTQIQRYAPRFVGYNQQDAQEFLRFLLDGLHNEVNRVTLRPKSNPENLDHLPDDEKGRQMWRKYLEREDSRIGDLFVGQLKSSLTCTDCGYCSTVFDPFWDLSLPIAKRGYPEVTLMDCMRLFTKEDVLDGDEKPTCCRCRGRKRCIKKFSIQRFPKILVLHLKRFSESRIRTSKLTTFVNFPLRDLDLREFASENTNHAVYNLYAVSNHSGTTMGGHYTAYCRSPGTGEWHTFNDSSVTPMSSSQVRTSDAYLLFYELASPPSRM

Turning to `CCCCCCCC1CCC(=O)O1` (stereo not drawn), in test [1], the Potency entry was “inactive”. Besides, the values for the activation in test [2] and in test [3] were -2.71% and 4.53%, respectively. Moreover, the max response in test [4] and in test [5] was -3.73% throughout.

For the molecule `CC(C)Cc1ccc(-c2csc(Nc3ccc(S(=O)(=O)Nc4nccs4)cc3)n2)cc1`, the Potency result in test [6] is “inactive”. Also, the Potency in test [7] was 5.44 µM (active).

As to `Cc1ccc(-c2cc(C(=O)Nc3cccc(S(=O)(=O)Nc4nccs4)c3)c3ccccc3n2)cc1C`, the Potency entry in test [6] is “inactive”. Also, in test [7], the Potency was 3.06 µM (active).

For `O=C(Nc1ccc(S(=O)(=O)Nc2nccs2)cc1)c1ccnc2ccccc12`, in test [6], the Potency entry was “inactive”. Moreover, in test [7], the Potency is 21.7 µM (active).

Regarding `COc1ccccc1S(=O)(=O)Nc1cnccc1C(=O)Nc1nc(-c2ccccc2)cs1`, the Potency entry in test [6] was “inactive”. Besides, the Potency in test [7] is 13.7 µM (active).

In the case of `Cc1ccc(-c2cc(C(=O)NCc3ccc(S(N)(=O)=O)cc3)c3ccccc3n2)cc1C`, in test [6], the Potency result is “inactive”. Besides, the Potency in test [7] is 9.68 µM (active).

`O=C(Nc1nc(-c2ccccc2)cs1)c1ccncc1NS(=O)(=O)c1ccc(F)cc1`: the Potency entry in test [6] is “inactive”. For the same molecule, the Potency in test [7] was 3.06 µM (active).

For the molecule `O=C(Nc1nc(-c2ccccc2)cs1)c1ccncc1NS(=O)(=O)c1cccs1`, the Potency result in test [6] is “inactive”. Besides, in test [7], the Potency was 3.43 µM (active).

In the case of `O=C(O)C1CCC(C(=O)Nc2ccc([S+](=O)([O-])Nc3nccs3)cc2)CC1` (stereo not drawn), the Potency result in test [6] and in test [7] was “inactive” throughout.

Regarding `Cc1ccc(-c2cc(C(=O)Nc3ccc(S(N)(=O)=O)cc3)c3cccc(C)c3n2)cc1C`, the Potency result in test [6] is “inactive”. Besides, the Potency in test [7] was 17.2 µM (active) and 6.85 µM (active).

The values are drawn from PubChem BioAssay (NCATS).
